# Results published in PubChem BioAssay (NCI).
# The panel holds about 79,000 compounds, 15% with a hit somewhere; the sample as a whole holds those more often. Unmarked numbers belong to inactive results. The source made the active and inactive calls. No stated cut-off is given here; in the data, active means growth inhibition above about 70%; inactive means the rest.
# Tests used:
# [1] = NCI Yeast Anticancer Drug Screen. Data for the sgs1 mgt1 strain (AID 161);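 further: 0% = growth of cultures given vehicle only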; conditions: S. cerevisiae sgs1 mgt1 strain, stronger effect = higher value
# Summary of the method: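 Read-out: growth inhibition vs vehicle controls. Cells: mutant yeast strain deficient in DNA damage repair.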
# [2] = NCI Yeast Anticancer Drug Screen. Data for the CLN2oe strain (AID 163);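 further: 0% = growth of vehicle-only control cultures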; conditions: S. cerevisiae CLN2oe strain, stronger effect = higher value
# Summary of the method: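 Read-out: yeast growth inhibition, expressed relative to vehicle-only controls. The strain bears an engineered cell-cycle alteration.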
# [3] = NCI Yeast Anticancer Drug Screen. Data for the cln2 rad14 strain (AID 165);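 further: 0% = growth equal to vehicle treated cultures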; conditions: S. cerevisiae cln2 rad14 strain, stronger effect = higher value
# Summary of the method: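 cln2 rad14 yeast strain; compound exposure; growth inhibition read vs vehicle controls.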
# [4] = NCI Yeast Anticancer Drug Screen. Data for the bub3 strain (AID 167); conditions: S. cerevisiae bub3 mutant strain, stronger effect = higher value
# Summary of the method: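 Readout: yeast growth inhibition, expressed relative to vehicle-only wells. The test organism is a mutant strain from a panel with lesions in DNA repair or checkpoint genes.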
# [5] = NCI Yeast Anticancer Drug Screen. Data for the wt2 strain (AID 169);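 further: 0% = growth of vehicle-treated yeast cultures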; conditions: S. cerevisiae wt2 strain growth inhibition, stronger effect = higher value
# Summary of the method: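 Read-out: growth inhibition versus vehicle-treated control cultures after compound exposure of the yeast strain.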
# [6] = NCI Yeast Anticancer Drug Screen. Data for the mlh1 strain (AID 171);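 further: 0% = growth of vehicle-treated control cultures of the same strain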; conditions: S. cerevisiae mlh1 strain growth inhibition, stronger effect = higher value
# Summary of the method: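 Read-out: growth inhibition versus vehicle controls. Strain: engineered yeast with a defined DNA repair or cell cycle defect, compound-treated.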
# [7] = NCI Yeast Anticancer Drug Screen. Data for the sgs1 strain (AID 173);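 further: 0% = growth of vehicle-only control cultures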; conditions: S. cerevisiae sgs1 mutant, stronger effect = higher value
# Summary of the method: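 Read-out: yeast growth inhibition relative to vehicle controls, following compound exposure of a strain with a defined DNA repair/cell cycle alteration.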
# [8] = NCI Yeast Anticancer Drug Screen. Data for the mlh1 rad18 strain (AID 175); conditions: S. cerevisiae mlh1 rad18 strain growth inhibition, stronger effect = higher value
# Summary of the method: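 Yeast w/ defined DNA-repair lesions; compound exposure; growth vs vehicle controls → % inhibition.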
# [9] = NCI Yeast Anticancer Drug Screen. Data for the rad18 strain (AID 177); conditions: S. cerevisiae rad18 mutant growth inhibition, stronger effect = higher value
# Summary of the method: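 Readout: growth inhibition vs vehicle controls. Cells: genetically altered yeast strain, DNA repair defect.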
# [10] = at 5.0 µM (retest, dose inferred, filed as 0.5)
# [11] = at 50.0 µM (retest, dose inferred, filed as 5.0)
structure (smiles),measurement,setting,value
COC(=O)C1=C(C(=O)OC)C2(C)C=CC1O2 (configuration not stated),growth inhibition,[1]; [10],-55%
same,growth inhibition,[1]; [11],63%
same,growth inhibition,[1]; at 50.0 µM,82.2% (active)
same,growth inhibition,[2]; at 1.2 µM,-7%
same,growth inhibition,[2]; at 3.7 µM,-5%
same,growth inhibition,[2]; at 11.0 µM,-4%
same,growth inhibition,[2]; at 33.0 µM,15%
same,growth inhibition,[2]; at 100.0 µM,42%
same,growth inhibition,[3]; [10],-46%
same,growth inhibition,[3]; [11],-7%
same,growth inhibition,[3]; at 50.0 µM,19.1%
same,growth inhibition,[4]; at 1.2 µM,-9%
same,growth inhibition,[4]; at 3.7 µM,-3%
same,growth inhibition,[4]; [10],-62%
same,growth inhibition,[4]; at 11.0 µM,10%
same,growth inhibition,[4]; at 33.0 µM,75% (active)
same,growth inhibition,[4]; [11],74% (active)
same,growth inhibition,[4]; at 50.0 µM,89.6% (active)
same,growth inhibition,[4]; at 100.0 µM,94% (active)
same,growth inhibition,[5]; at 1.2 µM,-4%
same,growth inhibition,[5]; at 3.7 µM,-3%
same,growth inhibition,[5]; at 11.0 µM,52%
same,growth inhibition,[5]; at 33.0 µM,91% (active)
same,growth inhibition,[5]; at 100.0 µM,97% (active)
same,growth inhibition,[6]; at 1.2 µM,-14%
same,growth inhibition,[6]; at 3.7 µM,-10%
same,growth inhibition,[6]; at 11.0 µM,-7%
same,growth inhibition,[6]; at 33.0 µM,52%
same,growth inhibition,[6]; at 100.0 µM,90% (active)
same,growth inhibition,[7]; at 1.2 µM,-4%
same,growth inhibition,[7]; at 3.7 µM,-4%
same,growth inhibition,[7]; at 11.0 µM,33%
same,growth inhibition,[7]; at 33.0 µM,84% (active)
same,growth inhibition,[7]; at 100.0 µM,95% (active)
same,growth inhibition,[8]; [10],-114%
same,growth inhibition,[8]; [11],48%
same,growth inhibition,[8]; at 50.0 µM,86.2% (active)
same,growth inhibition,[9]; at 1.2 µM,-10%
same,growth inhibition,[9]; at 3.7 µM,-6%
same,growth inhibition,[9]; at 11.0 µM,10%
same,growth inhibition,[9]; at 33.0 µM,62%
same,growth inhibition,[9]; at 100.0 µM,89% (active)
